Results filed as inconclusive are left out. Calls of active or inactive are those of the source. The calls were made as follows, unless noted: active = hit-call score of the fitted dose curve at least 0.9, where 1 is the maximum; inconclusive = response in the unintended direction; inactive = score below 0.9.
Columns and labels:
[1] = read-out: UDP glucuronosyltransferase (UGT1A6), UGT1A6 (gene 54578); assay: LTEA_HepaRG_UGT1A6: Life Technologies and Expression Analysis (LTEA) Assay for UDP glucuronosyltransferase (UGT1A6) using HepaRG (AID 2283539; active = hit-call score of the fitted dose curve at least 0.9, where 1 is the maximum; inactive = score below 0.9); conditions: mRNA level, 48 h; actives raise or lower the signal
Procedure, shortened: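 Expression was quantified by TaqMan qRT-PCR on Fluidigm arrays with ACTB/GAPDH/POLR2A normalization and bidirectional fitting against 0.5% DMSO. HepaRG cells (~100,000/well) were treated in duplicate for 48 h at eight half-log concentrations up to 100 uM in serum-free induction medium.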

[2] = read-out: X-box binding protein 1 (XBP1), XBP1 (gene 7494); assay: LTEA_HepaRG_XBP1: Life Technologies and Expression Analysis (LTEA) Assay for X-box binding protein 1 (XBP1) using HepaRG (AID 2283540; active = hit-call score of the fitted dose curve at least 0.9, where 1 is the maximum; inactive = score below 0.9); conditions: mRNA level, 48 h; actives raise or lower the signal
Procedure, shortened: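 XBP1 transcript by qRT-PCR (housekeeping-normalized: ACTB, GAPDH, POLR2A) after 48 h chemical treatment of HepaRG cells, 8-point half-log series topping at 100 uM, vehicle 0.5% DMSO. Gain and loss of signal fitted relative to DMSO.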

[3] = LTEA_HepaRG_LDH_cytotoxicity: Cytotoxicity Assessment in the Life Technologies and Expression Analysis (LTEA) Assay (AID 2283563);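 as to AC50: LDH activity released into spent culture medium as a marker of cell death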
Procedure, shortened: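 LDH release into culture medium read after 48 h chemical treatment of HepaRG cells. Duplicate wells, eight-point half-log series topping at 100 uM, 0.5% DMSO vehicle and baseline.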

[4] = ATG_XTT_Cytotoxicity: Cytotoxicity Assessment in the Attagene TRANS-FACTORIAL HepG2 Assay (AID 2283584)
Procedure, shortened: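 Viability endpoint from XTT after 24 h chemical exposure of reporter-transfected human HepG2 liver cells; signal loss fitted relative to DMSO negative control.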

[5] = target: Cellular tumor antigen p53 (Homo sapiens) (UniProt P04637); assay: TOX21_p53_BLA_p2_ratio: Tox21 HCT-116 p53 Agonism Beta-lactamase Assay, Ratio, Phase 2 (AID 2283592)
Cellular tumor antigen p53 (Homo sapiens), sequence (P04637 whole entry, looked up): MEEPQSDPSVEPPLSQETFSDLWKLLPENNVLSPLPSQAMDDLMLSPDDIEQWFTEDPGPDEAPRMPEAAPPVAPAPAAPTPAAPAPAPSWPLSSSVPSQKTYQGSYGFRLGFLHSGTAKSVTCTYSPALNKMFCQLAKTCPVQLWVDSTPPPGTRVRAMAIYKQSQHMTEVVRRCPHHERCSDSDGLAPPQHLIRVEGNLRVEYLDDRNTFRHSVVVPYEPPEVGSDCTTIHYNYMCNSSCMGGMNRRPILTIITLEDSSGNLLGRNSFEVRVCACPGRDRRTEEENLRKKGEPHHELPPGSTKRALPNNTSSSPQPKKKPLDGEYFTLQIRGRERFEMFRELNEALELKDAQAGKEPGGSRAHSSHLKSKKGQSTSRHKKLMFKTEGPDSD
Procedure, shortened: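 Read-out is the blue/green (460/530 nm, 405 nm excitation) ratio after 2 h CCF4-AM loading, fitted as gain versus DMSO. Compounds, pinned at 217-fold dilution from DMSO stocks, stayed 16 h on HCT-116 beta-lactamase reporter cells seeded 5 h earlier.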

[6] = TOX21_p53_BLA_p5_viability: Viability Assessment in the Tox21 HCT-116 p53 Agonism Beta-lactamase Assay, Phase 5 (AID 2283600)
Procedure, shortened: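 Viability came from CellTiter-Glo ATP luminescence, read after 30 min at room temperature. Before this, HCT-116 p53-bla cells (4000/well) had 16 hours of compound exposure at 37C, with DMSO stocks diluted 217-fold on transfer.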

[7] = target: Cellular tumor antigen p53 (Homo sapiens) (UniProt P04637); assay: TOX21_p53_BLA_p4_ratio: Tox21 HCT-116 p53 Agonism Beta-lactamase Assay, Ratio, Phase 4 (AID 2283601)
Procedure, shortened: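 HCT116 cells carrying an inducible beta-lactamase reporter were plated at 4000 cells/well, rested 5 h, then exposed to compounds in DMSO (217-fold dilution) for 16 h at 37C. CCF4-AM substrate was loaded 2 h at room temperature; 460/530 nm emission ratio scored gain-of-signal versus DMSO.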

[8] = Tanguay_ZF_120hpf_MORT_legacy: (Legacy) Oregon State University Tanguay Lab 120 Hour Post-fertilization zebrafish Assay for Mortality (AID 2283633)
Procedure, shortened: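 Static waterborne exposure from 6 to 120 hpf at 28C of single dechorionated wild-type (5D) embryos per well, 0.64% DMSO final. Death recorded present/absent by brightfield at 24 and 120 hpf.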

[9] = Tanguay_ZF_120hpf_YSE_legacy: (Legacy) Oregon State University Tanguay Lab 120 Hour Post-fertilization zebrafish Assay for Yolk Sac Edema (AID 2283634);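 as to AC50: actives raise the incidence of yolk sac edema above the DMSO baseline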
Procedure, shortened: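 Presence or absence of yolk sac edema was recorded at 120 hpf in surviving larvae. These were wild-type Tropical 5D embryos, chorion removed at 4 hpf, held in static exposure at 28C from 6 hpf with 0.64% DMSO vehicle.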

[10] = Tanguay_ZF_120hpf_AXIS_legacy: (Legacy) Oregon State University Tanguay Lab 120 Hour Post-fertilization zebrafish Assay for Body Axis Malformation (AID 2283635);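 as to AC50: potency for an increased fraction of larvae scored with body axis malformation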
Procedure, shortened: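 Binary scoring of axis defects at 120 hpf under brightfield, fitted positive versus DMSO. Tropical 5D embryos, chorion removed by pronase at 4 hpf, were singly exposed in sealed, dark plates at 28C from 6 hpf; DMSO 0.64% final.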

[11] = Tanguay_ZF_120hpf_EYE_legacy: (Legacy) Oregon State University Tanguay Lab 120 Hour Post-fertilization zebrafish Assay for Eye Malformation (AID 2283636);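 also: binary presence or absence of eye malformation scored by brightfield in 120 hpf larvae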
Procedure, shortened: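 Static waterborne exposure of dechorionated zebrafish embryos (strain Tropical 5D), 6 to 120 hpf, sealed plates at 28C, 0.64% DMSO vehicle. Eye malformation is scored as a binary endpoint, with gain of signal analysed relative to DMSO.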

[12] = Tanguay_ZF_120hpf_SNOU_legacy: (Legacy) Oregon State University Tanguay Lab 120 Hour Post-fertilization zebrafish Assay for Snout Malformation (AID 2283637)
Procedure, shortened: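 Dechorionated zebrafish, individually housed from 6 hpf in covered, sealed wells at 28C with 0.64% DMSO vehicle, were examined at 120 hpf for snout malformation. Responses were binary and analysed positive-direction relative to DMSO.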

[13] = Tanguay_ZF_120hpf_JAW_legacy: (Legacy) Oregon State University Tanguay Lab 120 Hour Post-fertilization zebrafish Assay for Jaw Malformation (AID 2283638);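 as to AC50: active means more embryos with jaw malformation than DMSO controls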
Procedure, shortened: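 Binary jaw-malformation call at 120 hpf by brightfield microscopy. Embryos (Tropical 5D strain, chorion removed at 4 hpf) were dosed statically at 6 hpf, one per well, at 28C with 0.64% DMSO. Embryos that died were not scored.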

[14] = Tanguay_ZF_120hpf_OTIC_legacy: (Legacy) Oregon State University Tanguay Lab 120 Hour Post-fertilization zebrafish Assay for Otic Vesicle Malformation (AID 2283639)
Procedure, shortened: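 Wild-type zebrafish larvae, whole-embryo exposure from early stage to 120 hpf at 28C. Binary brightfield scoring of otic vesicle morphology, fitted in the positive direction against the DMSO baseline.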

[15] = Tanguay_ZF_120hpf_PE_legacy: (Legacy) Oregon State University Tanguay Lab 120 Hour Post-fertilization zebrafish Assay for Pericardial Edema (AID 2283640);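 as to AC50: potency for increased incidence of pericardial edema versus DMSO baseline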
Procedure, shortened: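 Scoring was binary, by brightfield microscopy at 120 hpf, and skipped where mortality occurred. Wild-type embryos were kept under sealed, foil-covered static exposure at 28C in 0.64% (vol/vol) DMSO.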

[16] = TOX21_p53_BLA_p2_viability: Viability Assessment in the Tox21 HCT-116 p53 Agonism Beta-lactamase Assay, Phase 2 (AID 2283591);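 also: compound exposure lasted 16 h at 37 °C; actives lower the ATP signal meaning cytotoxicity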
Procedure, shortened: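 HCT-116 p53-bla cells (4000/well) rested 5 h at 37C, then received compounds in DMSO (217-fold dilution) for 16 h at 37C, 5% CO2. After the CCF4 read, CellTiter-Glo was added; ATP luminescence was read after 30 min at room temperature.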

[17] = target: Cellular tumor antigen p53 (Homo sapiens) (UniProt P04637); assay: TOX21_p53_BLA_p3_ratio: Tox21 HCT-116 p53 Agonism Beta-lactamase Assay, Ratio, Phase 3 (AID 2283596)
Procedure, shortened: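 Cells were seeded at 4000/well, rested 5 h at 37C, then dosed with DMSO compound solutions (217-fold dilution) for 16 h. CCF4-AM substrate was loaded for 2 h at room temperature, and the 460/530 nm emission ratio was fitted for gain of signal versus DMSO.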

[18] = TOX21_p53_BLA_p4_viability: Viability Assessment in the Tox21 HCT-116 p53 Agonism Beta-lactamase Assay, Phase 4 (AID 2283597);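 also: hits lower the luminescence signal meaning cytotoxicity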
Procedure, shortened: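 Cytotoxicity as reduced cellular ATP (CellTiter-Glo luminescence, 30 min room temperature), measured in the same wells following the CCF4 FRET p53 reading. Human HCT-116 cells received compounds in DMSO (217-fold dilution) for 16 h.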

[19] = target: Cellular tumor antigen p53 (Homo sapiens) (UniProt P04637); assay: TOX21_p53_BLA_p5_ratio: Tox21 HCT-116 p53 Agonism Beta-lactamase Assay, Ratio, Phase 5 (AID 2283599)
Procedure, shortened: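 HCT-116 cells carrying a p53-inducible beta-lactamase reporter were seeded at 4000 cells/well and dosed after 5 h with compound in DMSO (217-fold dilution). After 16 h at 37C, CCF4-AM substrate was added for 2 h, and the 460/530 nm emission ratio was scored as gain-of-signal versus DMSO.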

[20] = TOX21_p53_BLA_p3_viability: Viability Assessment in the Tox21 HCT-116 p53 Agonism Beta-lactamase Assay, Phase 3 (AID 2283593);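 also: cells exposed to compound for 16 h before reading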
Procedure, shortened: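 HCT-116 cells (4000/well) rested 5 h at 37C, then got DMSO compounds by pin tool (217-fold dilution) for 16 h at 37C, 5% CO2. After the bla read, CellTiter-Glo was added and luminescence read at 30 min, room temperature.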

Measured: AC50

CCCN(C1CCN(C(=O)C2CCNCC2)CC1)[C@@H]1CCc2ccc(OC)cc2C1
inactive: [4] | [5] | [6] | [7] | [8] | [9] | [10] | [11] | [12] | [13] | [14] | [15]
active: [1] 81 µM | [2] 28.2 µM | [3] 76.1 µM

CCOCCO
inactive: [1] | [2] | [4] | [16] | [5] | [17] | [18] | [19] | [6] | [7] | [8] | [9] | [10] | [12] | [15]

Clc1nc(Cl)c(Cl)c(Cl)c1Cl
inactive: [1] | [2] | [3] | [4] | [16] | [5] | [17] | [18] | [19] | [6] | [7] | [8] | [9] | [10] | [11] | [12] | [13] | [14]

O=C(O)c1cc(N=Nc2ccc(S(=O)(=O)Nc3ccccn3)cc2)ccc1O
inactive: [1] | [2] | [4] | [16] | [5] | [20] | [17] | [18] | [19] | [6] | [7] | [8] | [9] | [10] | [11] | [12] | [13] | [14] | [15]

CC[C@H]1OC(=O)[C@H](C)[C@@H](O[C@H]2C[C@@](C)(OC)[C@@H](O)[C@H](C)O2)[C@H](C)[C@@H](O[C@@H]2O[C@H](C)C[C@H](N(C)C)[C@H]2O)[C@](C)(O)C[C@@H](C)C(=O)[C@H](C)[C@@H](O)[C@]1(C)O
inactive: [1] | [2] | [3] | [4] | [16] | [5] | [19] | [6] | [7] | [8] | [10] | [11] | [12] | [13] | [14] | [15]

Nc1nc2ncc(CNc3ccc(C(=O)N[C@@H](CCC(=O)O)C(=O)O)cc3)nc2c(=O)[nH]1
inactive: [1] | [2] | [4] | [16] | [5] | [20] | [18] | [19] | [7] | [8] | [9] | [10] | [11] | [12] | [13] | [14] | [15]

Oc1ccc2c(c1)-c1ccccc1C2
active: [7] 79.7 µM | [9] 37.6 µM | [10] 35.5 µM | [11] 48 µM | [12] 39.3 µM | [13] 37.7 µM | [15] 34.5 µM
inactive: [1] | [2] | [3] | [4] | [16] | [5] | [18] | [19] | [6] | [8] | [14]

C1N2CN3CN1CN(C2)C3
inactive: [1] | [2] | [3] | [4] | [5] | [18] | [6] | [7] | [8] | [9] | [10] | [11] | [12] | [13] | [14] | [15]

CC(O)CN(CCN(CC(C)O)CC(C)O)CC(C)O (stereo not drawn)
inactive: [1] | [2] | [3] | [4] | [16] | [5] | [18] | [19] | [6] | [7] | [8] | [9] | [10] | [11] | [12] | [14] | [15]

Cn1c(=O)cc(Oc2ccc(F)cc2F)c2cnc(NCC(C)(C)O)nc21
inactive: [1] | [2] | [3] | [4] | [18] | [8] | [10] | [11] | [12] | [13] | [14]
active: [9] 15.7 µM | [15] 10.3 µM

CCOc1cccc(-n2cc(C(=O)N3CCN(c4cc(C(=O)O)c5ccccc5c4)CC3)nc2-c2ccc(C)cc2)c1
inactive: [8] | [9] | [10] | [11] | [12] | [13] | [14] | [15]
active: [1] 75.1 µM | [2] 88.1 µM | [3] 36.3 µM | [5] 18 µM | [17] 41.7 µM | [18] 13.3 µM | [19] 58.1 µM | [6] 36.4 µM | [7] 24.1 µM

CCOC(=O)c1ccc(C2CCC(NC[C@H](O)COc3ccc(O)c(NS(C)(=O)=O)c3)CC2)cc1 (stereo partly drawn)
active: [16] 70.1 µM | [5] 80.4 µM | [18] 60.2 µM | [7] 84 µM
inactive: [1] | [2] | [3] | [20] | [19] | [6] | [8] | [9] | [10] | [12] | [14] | [15]

CC(=O)OC[C@H]1O[C@@](COC(C)=O)(O[C@H]2O[C@H](COC(C)=O)[C@@H](OC(C)=O)[C@H](OC(C)=O)[C@H]2OC(C)=O)[C@@H](OC(C)=O)[C@@H]1OC(C)=O
inactive: [1] | [2] | [3] | [4] | [5] | [17] | [18] | [19] | [8] | [9] | [10] | [11] | [12] | [13] | [14] | [15]
